We go through 8 molecules from the supplement of paper PMC8975748.

Assay [1] concerns Saccharomyces cerevisiae BY4741 SeMeCo community. As to the kind of experiment: mean cell size (pixel area) (pixels); higher = larger cells. As to conditions: 10 µM; 24 h; SM minimal medium. The method in brief: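 Plates of 384 wells were acoustically predosed with drug at a final 10 µM in SM medium, and 70 µl of a Saccharomyces cerevisiae BY4741 preculture diluted from OD600 = 1.0 to OD600 = 0.3 was added for 24 h. The yeast formed a four-plasmid fluorescent community in which each plasmid complements one auxotrophy and carries a fluorescent marker. Fixed cells were imaged by automated confocal microscopy and analysed in Harmony for mean cell pixel area per well. Values are means of 3 replicates. Same SeMeCo high-content imaging drug screen: Selleck FDA-approved drugs at 10 µM, 24 h in SM medium, 384-well plates, 3 replicates.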

The test system is the same in assay [2]. As to the kind of experiment: z-score of prototroph abundance vs DMSO median; higher = larger share of this subpopulation than in DMSO controls. As to conditions: 10 µM; 24 h; SM minimal medium; subpopulation (auxotrophy): Prototroph. Summed up: (§1)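 Automated confocal microscopy of paraformaldehyde-fixed cells was used to follow a Saccharomyces cerevisiae BY4741 community carrying four plasmids, each restoring one auxotrophy and encoding a distinct fluorescent protein. The community was pre-grown overnight to OD600 1.0, diluted to 0.3, and added at 70 µl to 384-well plates acoustically predosed with library drugs (10 µM final) for 24 h of growth in minimal SM medium. Single-auxotroph fluorescent strains set thresholds and autofluorescence correction, and each subpopulation's abundance was scored as a z-score against the vehicle-well median.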

Assay [3] has the same test system. As to the kind of experiment: z-score of subpopulation abundance vs DMSO median, subpopulation auxotrophic for L; higher = larger share of this subpopulation than in DMSO controls. As to conditions: 10 µM; 24 h; SM minimal medium; subpopulation (auxotrophy): L. The method in brief: as §1
Assay [4] shares this test system. The assay is described as follows: z-score of subpopulation abundance vs DMSO median, subpopulation auxotrophic for U; higher = larger share of this subpopulation than in DMSO controls. As to conditions: 10 µM; 24 h; SM minimal medium; subpopulation (auxotrophy): U. The method in brief:
as §1

Assay [5] has the same test system. As to the kind of experiment: z-score of subpopulation abundance vs DMSO median, subpopulation auxotrophic for H; higher = larger share of this subpopulation than in DMSO controls. As to conditions: 10 µM; 24 h; SM minimal medium; subpopulation (auxotrophy): H. Summed up: as §1
Assay [6] shares this test system. The assay is described as follows: z-score of subpopulation abundance vs DMSO median, subpopulation auxotrophic for LU; higher = larger share of this subpopulation than in DMSO controls. To be noted: 10 µM; 24 h; SM minimal medium; subpopulation (auxotrophy): LU. Summed up:
as §1

The test system is the same in assay [7]. The assay is described as follows: z-score of subpopulation abundance vs DMSO median, subpopulation auxotrophic for LM; higher = larger share of this subpopulation than in DMSO controls. To be noted: 10 µM; 24 h; SM minimal medium; subpopulation (auxotrophy): LM. Summed up:
as §1

The test system is the same in assay [8]. As to the kind of experiment: z-score of subpopulation abundance vs DMSO median, subpopulation auxotrophic for HM; higher = larger share of this subpopulation than in DMSO controls. To be noted: 10 µM; 24 h; SM minimal medium; subpopulation (auxotrophy): HM. The method in brief:
as §1

Assay [9] shares this test system. The assay is described as follows: z-score of subpopulation abundance vs DMSO median, subpopulation auxotrophic for HU; higher = larger share of this subpopulation than in DMSO controls. As to conditions: 10 µM; 24 h; SM minimal medium; subpopulation (auxotrophy): HU. Summed up:
as §1

Assay [10] shares this test system. As to the kind of experiment: z-score of subpopulation abundance vs DMSO median, subpopulation auxotrophic for UM; higher = larger share of this subpopulation than in DMSO controls. To be noted: 10 µM; 24 h; SM minimal medium; subpopulation (auxotrophy): UM. The method in brief: as §1
For assay [11] the test system is unchanged. As to the kind of experiment: z-score of subpopulation abundance vs DMSO median, subpopulation auxotrophic for HL; higher = larger share of this subpopulation than in DMSO controls. As to conditions: 10 µM; 24 h; SM minimal medium; subpopulation (auxotrophy): HL. The method in brief: as §1
The test system is the same in assay [12]. The assay is described as follows: z-score of subpopulation abundance vs DMSO median, subpopulation auxotrophic for HLU; higher = larger share of this subpopulation than in DMSO controls. To be noted: 10 µM; 24 h; SM minimal medium; subpopulation (auxotrophy): HLU. The method in brief: as §1
Assay [13] shares this test system. The assay is described as follows: z-score of subpopulation abundance vs DMSO median, subpopulation auxotrophic for HLM; higher = larger share of this subpopulation than in DMSO controls. To be noted: 10 µM; 24 h; SM minimal medium; subpopulation (auxotrophy): HLM. Summed up:
as §1

The test system is the same in assay [14]. The assay is described as follows: z-score of subpopulation abundance vs DMSO median, subpopulation auxotrophic for LUM; higher = larger share of this subpopulation than in DMSO controls. To be noted: 10 µM; 24 h; SM minimal medium; subpopulation (auxotrophy): LUM. Summed up:
as §1

Assay [15] shares this test system. As to the kind of experiment: z-score of subpopulation abundance vs DMSO median, subpopulation auxotrophic for HUM; higher = larger share of this subpopulation than in DMSO controls. To be noted: 10 µM; 24 h; SM minimal medium; subpopulation (auxotrophy): HUM. Summed up: as §1
Assay [16] shares this test system. The assay is described as follows: z-score of subpopulation abundance vs DMSO median, subpopulation auxotrophic for HLUM; higher = larger share of this subpopulation than in DMSO controls. As to conditions: 10 µM; 24 h; SM minimal medium; subpopulation (auxotrophy): HLUM. Summed up:
as §1

Structures can show the parent of a compound that is named as a salt. ± gives the standard deviation of the averaged measurements.

Regarding `Cc1nccn1CC1CCc2c(c3ccccc3n2C)C1=O` (stereo not drawn) [Ondansetron Hydrochloride Dihydrate], the mean cell size in assay [1] amounted to 12.3 ± 0.24. In addition, the “z-score of prototroph abundance” value in assay [2] is 0.12. Moreover, the “z-score of subpopulation abundance” value in assay [3] is -0.38; in assay [4], 1.06; in assay [5], -0.54; in assay [6], -0.34; in assay [7] it was -0.17; in [8] it was -0.61. Further, the “z-score of subpopulation abundance” value in assay [9] is 0.2; in [10], 0.75; in assay [11] it was -0.09; in assay [12], -0.6; in assay [13], -0.48; in assay [14], -0.16.
In turn, `CCN(CC)C(=O)C1(c2ccccc2)CC1CN` (stereo not drawn) [Milnacipran HCl] registered a mean cell size in assay [1] of 12.3 ± 0.28. Moreover, in [2], the “z-score of prototroph abundance” value was found to be 0.28. In addition, the “z-score of subpopulation abundance” value in [3] was 0.74; in assay [4], 0.47; in [5], -1.04; in assay [7], 0; in assay [8], -0.8; in assay [9], -0.14. In addition, the “z-score of subpopulation abundance” value was 0.33 in [10]; -0.61 in [11]; -0.08 in assay [12]; -0.14 in [13]; -0.13 in assay [15]; 0.17 in assay [14].
As for `C[n+]1ccccc1C=NO` [Pralidoxime Iodide], in assay [1], the mean cell size came out at 12.27 ± 0.1. In assay [2], the “z-score of prototroph abundance” value was -0.53. Moreover, the “z-score of subpopulation abundance” value in assay [3] is -0.18; in assay [4], 0.58; in [5] it was -0.39; in [6], 0.19; in assay [7], 0.72; in assay [8], 0.77. Moreover, the “z-score of subpopulation abundance” value in assay [9] is -0.21; in assay [10] it was 0.29; in assay [11], 0.06; in [12], -0.23; in assay [15], 0.13; in assay [16] it was 0.03.
In the case of `Cc1cccc(C)c1NC(=O)C1CCCCN1C` (stereo not drawn) [Mepivacaine HCl], the “z-score of subpopulation abundance” value was -0.36 in [3]; -0.77 in assay [5]; 0.44 in assay [6]; -0.76 in assay [7]; -0.57 in assay [8]; 0.57 in assay [9]. Also, the “z-score of subpopulation abundance” value in [10] came out at 2.17; in [12], 0.11; in assay [13] it was 0.13; in assay [15], 0.36; in [14], 0.38.
Take `C[C@]12CC[C@@H]3c4ccc(OS(=O)(=O)O)cc4CC[C@H]3[C@@H]1CCC2=O` [Estropipate]: the mean cell size in assay [1] came to 12.21 ± 0.12. Further, the “z-score of prototroph abundance” value in [2] came to 0.59. The “z-score of subpopulation abundance” value in [4] was -0.01; in assay [5], -0.96; in [6] it was -0.6; in assay [7], -0.33; in [8], -0.81; in assay [10] it was 0.16. For the same molecule, the “z-score of subpopulation abundance” value was -0.81 in assay [11]; -0.73 in assay [12]; -0.64 in assay [13]; -0.32 in assay [15]; -0.11 in assay [14].
Regarding `O=[N+]([O-])c1ccc(O)c2ncccc12` [Nitroxoline], in [1], the mean cell size stood at 13.6 ± 0.5. The “z-score of prototroph abundance” value in assay [2] was -16.6. For the same molecule, the “z-score of subpopulation abundance” value is -0.84 in assay [3]; 9.75 in assay [5]; 4.84 in assay [7]; 27.9 in assay [8]; 16.3 in assay [9]; 4.38 in assay [10]. Besides, the “z-score of subpopulation abundance” value came to 22.6 in assay [11]; 24.8 in assay [12]; 65.9 in [13]; 19.7 in [15]; 11 in [14]; 36.6 in assay [16].
For `Cc1ccccc1C(OCCN(C)C)c1ccccc1` (stereo not drawn) [Orphenadrine Citrate], in [2], the “z-score of prototroph abundance” value was 0.04. Further, the “z-score of subpopulation abundance” value is -0.09 in assay [3]; 0.9 in assay [4]; 0.36 in assay [6]; -0.43 in assay [7]; -0.64 in assay [8]; 0.14 in assay [9]. Also, the “z-score of subpopulation abundance” value in assay [12] is 0.33; in assay [13] it was -0.97; in assay [14], 0.36; in [16], -0.1.
In turn, `Cc1ncc([N+](=O)[O-])n1CCO` [Metronidazole] displayed a mean cell size in assay [1] of 12.4 ± 0.12. The “z-score of subpopulation abundance” value in assay [3] is 0.11; in [4] it was -0.5; in [5], 0.44; in assay [6], -0.37; in assay [7], 0.12; in [8], -0.42. In addition, the “z-score of subpopulation abundance” value in assay [10] was -0.62; in assay [11], -0.42; in assay [12], 0.18; in assay [13], -0.7; in assay [16], 0.08.
